From PubChem BioAssay
Smad3 FoxH1 inh: Smad3 (human) transcription factor binding inhibition | 88,000 compounds, 0.29% hits | AID 630 | inhibition, % at 25 µM | TR-FRET Smad3/Dy647-FoxH1 peptide binding, europium anti-His | P84022;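 active = compounds that reduce the energy-transfer binding signal between the protein and its labelled peptide by more than half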
MT1-MMP txn act: activates MT1-MMP transcription | activation factor at 10 µM | AID 750 | 86,000 compounds, 0.16% hits | HT1080 MT1-MMP promoter luciferase reporter, luminescence, overnight; stronger effect = higher value;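 active = activation factor of at least 2 for MT1-MMP transcription at 10 µM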
ERa coact pot: ER-alpha (human) coactivator binding potentiation; coactivator binding (% of control), % at 25.6 µM; TR-FRET ERalpha-LBD/SRC-Cy5 coactivator binding, 2 h; 100 = basal binding, no effect; P03372; 86,000 compounds, 1.3% hits; in the data active = activity above about 200%;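 note: binding measured in presence of low estradiol as agonist stimulus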
Target sequence (P03372 whole entry, looked up, the tested form may be a part): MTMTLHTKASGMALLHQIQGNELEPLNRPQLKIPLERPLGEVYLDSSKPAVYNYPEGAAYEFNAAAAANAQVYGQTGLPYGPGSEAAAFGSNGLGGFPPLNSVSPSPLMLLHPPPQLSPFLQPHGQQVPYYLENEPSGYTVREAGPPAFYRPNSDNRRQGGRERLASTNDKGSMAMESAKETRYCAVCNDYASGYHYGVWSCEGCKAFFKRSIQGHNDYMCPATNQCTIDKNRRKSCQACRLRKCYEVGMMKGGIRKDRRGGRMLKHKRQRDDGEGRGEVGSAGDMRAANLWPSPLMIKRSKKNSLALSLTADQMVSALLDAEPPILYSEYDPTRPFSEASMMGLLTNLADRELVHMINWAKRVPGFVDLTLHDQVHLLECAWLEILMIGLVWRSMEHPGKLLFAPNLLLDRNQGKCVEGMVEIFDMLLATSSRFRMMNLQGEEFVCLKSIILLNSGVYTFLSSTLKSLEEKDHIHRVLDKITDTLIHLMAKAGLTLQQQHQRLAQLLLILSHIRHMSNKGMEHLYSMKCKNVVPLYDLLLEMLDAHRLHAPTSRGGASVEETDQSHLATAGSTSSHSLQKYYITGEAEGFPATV
ERb SRC1 inh: blocks coactivator binding to human estrogen receptor beta; Q92731; TR-FRET ER-beta LBD / SRC1-Cy5 peptide binding; receptor agonist-loaded with 1 µM estradiol; inhibition, % at 25.6 µM; 86,000 compounds, 1.3% hits;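 active = compounds whose percent inhibition of the receptor-coactivator binding signal exceeds about 50% in the single-dose screen, limit read from the data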
MMP-13 inhibitor: blocks human MMP13 activity | MMP-13 fTHP FRET cleavage, Mca fluorescence | inhibition, % at 4 µM | 65,000 compounds, 0.07% hits | AID 570;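 active = inhibition above the mean of compound-free control plate wells plus 3 SD, cut at about 14% in these data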
ERa SRC1 inh: ER-alpha (human) coactivator binding inhibition; P03372; TR-FRET ER-alpha LBD / SRC-1 peptide, estradiol-bound; inhibition, % at 25.6 µM; 86,000 compounds, 1.7% hits; in the data active = inhibition above about 50%
Numbers stand for hits; . = inactive; / = no result shown; [ ] = remark or other dose. Rows were chosen to be rich in hits. Some 3.5% of all compounds tested hit in one or more screens of this group.

SMILES | Smad3 FoxH1 inh | MT1-MMP txn act | ERa coact pot | ERb SRC1 inh | MMP-13 inhibitor | ERa SRC1 inh
COc1cc(/C=c2\s/c(=C(/C#N)C(=O)N3CCCC3)n(-c3ccccc3)c2=O)ccc1O | . | . | . | . | . | 59
CCCc1cc(=O)[nH]c(/N=C(/NC(=O)C(C)N2C(=O)c3ccccc3C2=O)Nc2ccccc2)n1 (centres undefined) | 53 | . | . | . | . | .
O=C(Cn1cc(C(=O)c2ccco2)c2ccccc21)NC1CCCC1 | . | . | 554[fluorescence artefact?] | . | . | .
COc1ccc(C(=O)Nc2ccccc2C(=O)NC(C(=O)NCc2ccco2)C(C)C)cc1 (centres undefined) | . | . | 242[fluorescence artefact?] | . | . | .
COCCCn1c2nc3ccccc3nc2c2c(=O)n(Cc3ccc(Cl)cc3)cnc21 | . | . | . | . | . | 56[fluorescence artefact?]
C/C(N)=C(/C#N)C(=O)CSc1nc2cc(Cl)ccc2s1 | / | . | / | / | . | /
CN1CCN(C(=O)c2ccccc2-c2nc(-c3ccccc3)no2)CC1 | . | . | . | . | . | .
CCN(CC)S(=O)(=O)c1cccc(C(=O)N2CC(O)CC2C(=O)O)c1 (centres undefined) | . | . | . | . | . | .
CC(=O)c1ccc(NC(=S)NC(NC(=O)c2ccco2)C(Cl)(Cl)Cl)cc1 (centres undefined) | . | . | . | . | / | .
CCCc1[nH]c(=O)c(C#N)c2c1COC(C)(C)C2 | . | / | . | . | / | .
CC(C)COC(=O)c1nnsc1NC(=O)Nc1ccccc1 | . | . | . | 61 | . | 64[fluorescence artefact?]
Cc1nc2ccc3nc(NC(=O)c4ccco4)sc3c2s1 | . | / | . | 50[fluorescence artefact?] | / | .
CCOC(=O)c1nnc2cc(-c3ccccc3)nn2c1C | . | . | . | . | . | .
CCc1ccccc1N1CSC2=C(C#N)C(c3cc(OC)c(OC)cc3OC)CC(=O)N2C1 (centres undefined) | . | . | 225.0[fluorescence artefact?] | . | . | .
Cc1ccc(OCC(=O)N2CCN(c3nnc(-c4ccc(C)cc4)c4ccccc34)CC2)cc1 | . | . | . | . | / | .
Cc1ccc(-c2nn3c(C)nnc3s2)cc1NC(=O)COc1ccc(Cl)cc1 | . | . | 325 | . | . | .
CCOC(=O)c1cc(OC(=O)c2cccs2)n(-c2ccccc2)n1 | . | . | . | . | . | .
C1=C(c2ccc(-c3ccccc3)cc2)Nc2ncnn2C1c1ccco1 (centres undefined) | . | . | . | . | . | 68.6[fluorescence artefact?]
N#Cc1c(N)nc(N2CCCC2)c(C#N)c1-c1ccc(Cl)cc1 | . | . | . | . | . | .
O=C(Cn1c(CN2CCCCC2)nc2ccccc2c1=O)NC1CCCCC1 | . | . | . | . | . | .
O=C1C(Cl)=C(Nc2ccccc2O)C(=O)N1c1ccccc1 | . | . | . | . | . | 53.9[fluorescence artefact?]
c1ccc(OCc2nn3c(-c4n[nH]c5c4CCC5)nnc3s2)cc1 | . | . | . | 61[fluorescence artefact?] | . | 67[fluorescence artefact?]
O=c1c2ccccc2nc(SCc2cc(F)cc3c2OCOC3)n1Cc1ccco1 | . | . | 227[fluorescence artefact?] | . | . | .
O=S(=O)(NCCc1csc(-c2cccnc2)n1)c1ccc(Cl)s1 | . | . | . | . | . | 83
CCN1CCN(Cc2ccc(OCc3ccccc3)c(OC)c2)CC1 | . | . | . | . | / | .
SMILES | Smad3 FoxH1 inh | MT1-MMP txn act | ERa coact pot | ERb SRC1 inh | MMP-13 inhibitor | ERa SRC1 inh
CCCc1sc(N/N=C/c2ccccn2)nc1-c1ccc(Br)cc1 | . | / | . | . | / | .
COc1ccc(C(=O)Nc2ccccc2C(=O)N(Cc2ccco2)C(C(N)=O)C(C)C)cc1 (centres undefined) | . | . | . | . | / | 57[fluorescence artefact?]
CCn1c(CSc2nnc(-c3cccnc3)n2-c2ccccc2C)nc2cc(C(=O)O)ccc21 | . | . | 253.5 | . | . | .
COC(=O)c1ccc(NC(=O)CCn2c(=O)oc3ccccc32)cc1 | . | . | . | . | . | .
COCCN1Cc2cccc(C(=O)Nc3cc(C)cc(C)c3)c2C1=O | . | . | . | . | . | .
Cc1cc(C)n2c(SCc3ccc(Cl)cc3Cl)nnc2n1 | . | . | . | . | / | .
Cc1ccc(S(=O)(=O)c2cc3c(=O)n4ccccc4nc3n(CC3CCCO3)c2=N)cc1 (centres undefined) | . | . | . | . | . | .
COc1ccc(-c2nnc3sc(COc4ccccc4)nn23)cc1 | . | . | . | . | . | .
O=c1/c(=C/c2ccccn2)sc2nc3ccccc3n12 | . | / | . | . | . | 90[fluorescence artefact?]
Cc1ccc(S(=O)(=O)c2nc(S(C)(=O)=O)sc2NCC2CCCO2)cc1 (centres undefined) | . | . | 610.5 | . | . | .
Cc1cc(N2CCN(C(=O)c3ccco3)CC2)n2nc(-c3cccc(Cl)c3)cc2n1 | . | . | . | 57[fluorescence artefact?] | . | .
COCCn1c(C)cc(C(=O)COC(=O)c2cc3c(s2)CCC3)c1C | . | . | . | 66 | . | 76[fluorescence artefact?]
COc1ccc(S(=O)(=O)N2CCN(c3c(C)cccc3C)CC2)cc1OC | . | . | . | . | . | .
CCC(=C(c1ccc(OC)cc1)c1ccc(OC)cc1)c1cn(CC(O)CN2CCN(C)CC2)c2ccccc12 (centres undefined) | . | . | . | . | / | 70.3[fluorescence artefact?]
O=C1c2ccccc2C(=O)N1CC1c2ccccc2CCN1C(=O)C1CCCCC1 (centres undefined) | . | . | . | . | / | .
COC(=O)C1=CN(C2CC2)C=C(C(=O)OC)C1c1ccccc1OC | . | . | . | . | . | .
Cc1ccc2oc(=O)c3cnn(CC(=O)N4CCCc5ccccc54)c3c2c1 | . | . | 265[fluorescence artefact?] | . | . | .
CCCOc1ccc(C(=O)Nc2cc(-c3nn4c(C)nnc4s3)ccc2C)cc1 | . | . | . | . | . | 58[fluorescence artefact?]
CCn1cc(-c2cc(C(F)(F)F)n3nc(C(=O)O)cc3n2)c(C)n1 | . | . | . | 75.4[fluorescence artefact?] | . | 64.1[fluorescence artefact?]
Cc1cc2cc(CNC(=O)Nc3ccccc3)ccc2n1C | . | . | 222[fluorescence artefact?] | . | . | .
CC(C)C(OC(=O)c1ccco1)C(=O)NCc1ccccc1 (centres undefined) | . | . | . | . | . | .
O=C(CCCN1C(=O)c2ccccc2C1=O)Nc1c(C(=O)C2CC2)oc2ccccc12 | . | / | . | . | / | .
CC(C)CCOCC1CC2(CC(C)(c3csc(N)n3)OC2=O)C(=O)O1 (centres undefined) | . | . | . | . | . | .
Cc1cc(C)n(-c2nc3c(c(=O)n(Cc4ccc(Cl)c(Cl)c4)c(=O)n3C)n2C)n1 | . | . | . | . | . | 60[fluorescence artefact?]
C=CCn1c(COc2ccc(F)cc2)nnc1SCC(=O)NC(=O)NCc1ccco1 | . | . | . | . | . | 71[fluorescence artefact?]
SMILES | Smad3 FoxH1 inh | MT1-MMP txn act | ERa coact pot | ERb SRC1 inh | MMP-13 inhibitor | ERa SRC1 inh
COc1ccccc1CN(Cc1nc2ccccc2c(=O)[nH]1)S(=O)(=O)c1ccc2ccccc2c1 | . | . | 279.6 | . | / | .
Cc1cnn(-c2ccc3nnc(-c4ccc(Cl)cc4)n3n2)c1 | . | . | 329[fluorescence artefact?] | . | / | .
Cc1nc(SCCC(=O)O)c2ccccc2n1 | . | . | . | . | . | .
CCCN1CCN(CCCNC(=O)c2cc3c(=O)n(C)c4ccccc4c3n2C)CC1 | . | . | . | . | . | .
CN(C(=O)c1ccc2c(=O)n3c(nc2c1)CCCCC3)c1ccccc1 | . | . | . | . | . | .
Cn1c(C(=O)Nc2ccccc2)cc2sccc21 | . | 2.2 | . | . | / | .
CCOc1ccc(NC(=O)NCCN2C(C)CCCC2C)cc1 (centres undefined) | . | . | . | . | . | .
O=C(CSc1nnc2scc(-c3ccccc3)n12)c1ccc2c(c1)OCCO2 | . | . | 437[fluorescence artefact?] | . | . | .
